Screens deposited in PubChem by National Center for Advancing Translational Sciences (NCATS).
This is a sample that favours compounds with a hit; in the whole collection about 22% have one here.
Pf growth 48h: P. falciparum growth inhibition at 48 hours (one generation); actives 5.9% (n = 310,000); P. falciparum luciferase growth in erythrocytes, 48 h; Potency, µM (highest dose often 28.7 µM), without a hit: at the top dose activity change, negative = inhibition, actives largely listed as inhibitors; further: potency means the concentration at half of the fitted maximal effect; on the % scale 0 is the no-effect control and ±100 the full control effect
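Read-out is firefly luciferase luminescence from an integrated reporter in P. falciparum, so falling signal marks reduced parasite growth. Infected erythrocytes were at 2% hematocrit and 0.1% parasitemia (final) in Albumax-supplemented RPMI 1640.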
Cycloheximide cs: counter-screen hit for Shiga toxin inhibitors, cycloheximide; cell reporter, cycloheximide protein synthesis inhibition counterscreen; max response, %; actives 12% (n = 300,000); AID 2314; in the data active means max response mostly above about 13%, no sharp cut-off; inactive means mostly below about 14%; further: read at 38.3 µM for the half of the compounds with a filed dose; 0% is about no effect
Pf growth 96h: inhibits malaria parasite growth, 96 h; Potency, µM (series often up to 28.7 µM), for inactives: at the top dose activity change, negative = inhibition, actives largely listed as inhibitors; AID 504834; P. falciparum luciferase reporter growth, 96 h; actives 6.9% (n = 320,000); further: potency means the concentration at half of the fitted maximal effect; on the % scale 0 is the no-effect control and ±100 the full control effect
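Erythrocytes infected with luciferase-expressing P. falciparum were dispensed at 2% hematocrit and 0.05% parasitemia (final), then incubated with compounds 96 hours at 37 C in 5% CO2. Luminescence after detection reagent addition reported growth.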
LmPK inh: blocks Leishmania mexicana pyruvate kinase activity. Potency, µM (top dose mostly 57.5 µM), for the others: at the highest dose activity change, negative = inhibition, most hits filed as inhibitors. purified LmPK, Kinase-Glo ATP luminescence, 1 h. Q27686. actives 0.37% (n = 290,000). AID 1721; further: potency means the concentration at half of the fitted maximal effect; on the % scale 0 is the no-effect control and ±100 the full control effect
Target sequence (Q27686 whole entry, looked up): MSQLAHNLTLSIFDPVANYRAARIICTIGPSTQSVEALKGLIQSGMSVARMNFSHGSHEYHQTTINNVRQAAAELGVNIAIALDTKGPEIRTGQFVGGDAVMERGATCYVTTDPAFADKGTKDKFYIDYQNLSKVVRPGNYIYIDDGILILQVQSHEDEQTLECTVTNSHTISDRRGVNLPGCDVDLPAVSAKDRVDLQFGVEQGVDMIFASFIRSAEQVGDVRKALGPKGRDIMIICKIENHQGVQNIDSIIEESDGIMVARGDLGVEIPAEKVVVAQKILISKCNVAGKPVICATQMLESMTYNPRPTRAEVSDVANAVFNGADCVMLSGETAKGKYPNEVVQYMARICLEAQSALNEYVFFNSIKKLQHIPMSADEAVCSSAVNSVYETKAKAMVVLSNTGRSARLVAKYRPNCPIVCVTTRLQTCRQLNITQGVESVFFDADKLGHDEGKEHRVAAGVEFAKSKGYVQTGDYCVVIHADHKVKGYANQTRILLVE
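Kinase-Glo luminescence read after 1 h RT reaction of 0.1 nM LmPK with 0.5 mM PEP and 0.1 mM ADP. Activity scaled between uninhibited and enzyme-free controls.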
Shiga toxin inh: Shiga toxin inhibition; Vero cells, Shiga toxin protein synthesis inhibition reporter; inhibition, % at 38.7 µM; actives 9.2% (n = 290,000); AID 2315; in the data active means inhibition mostly above about 28%, no sharp cut-off; inactive means mostly below about 43%; further: 0% is about no effect
* marks the source's active call; other numbers are inactive results; i = inactive; ? = inconclusive; / = no result given; + = active, no number; [ ] = remark or other dose. Unless noted, the call rests on the fitted dose curve; in most records, active means well fitted inhibition curve with a large enough effect; inconclusive means small, poorly fitted or top-dose-only effect, or another doubt; inactive means no such curve, though single readings can be large or run the other way.

SMILES | Pf growth 48h | Cycloheximide cs | Pf growth 96h | LmPK inh | Shiga toxin inh
O=C(NC(=S)N1CCN(c2ccccn2)CC1)c1ccccc1 | 13% | -2 | 2% | -7% | 8
Cc1cccc(C)c1NC(=O)CSc1nnc(C2CCCCC2)o1 | 6% | -1 | ? | -10% | -10
CCC(=O)Nc1cccc(C(=O)c2ccccc2)c1 | 15% | 11* | / | -1% | 2
O=C(CNC1CCCCC1)NN=C(c1ccccc1)c1ccccc1 | -29% | -7 | -29% | 0% | -5
O=[N+]([O-])c1cccnc1Oc1ccc(OCc2ccccc2)cc1 | / | 63* | -18% | -2% | 61*
CN(Cc1c(C(=O)N/N=C/c2cccc(Cl)c2)nnn1-c1nonc1N)c1ccccc1 | 18% | 2 | 18% | -7% | 3
Cc1ccc(SCc2nnc(N)s2)cc1 | 19% | 10* | 4% | -4% | 0
Cc1cccc2c1cnn2C(=O)Nc1ccc(Br)cc1F | 92% | 7 | -4% | 0% | 22
CCOc1ccc(S(=O)(=O)N2CCCC(C(=O)NCc3cccnc3)C2)cc1 (stereo not drawn) | 1% | -3 | 35% | -3% | -6
O=C(c1cccc(S(=O)(=O)N2CCOCC2)c1)N1CCCC(C(F)(F)F)C1 (stereo not drawn) | 3% | / | 2% | / | /
Cn1cc(/C=C(\C#N)C(=O)Nc2ccccc2O)c2ccccc21 | / | 11 | ? | 2% | 20
COc1cc(CCC(C)=O)ccc1OC(=O)c1c(F)cccc1Cl | 485% | 39* | 445% | 4% | 88*
COc1cc(/C=N/NC(=O)Cn2nnc3ccccc32)ccc1O | 0% | 8 | 34% | 0% | 19
CCOC(=O)C1CCN(C(=O)c2ccccc2NS(=O)(=O)c2ccccc2)CC1 | 22% | -2 | -60% | 8% | 19
CC(=O)N/N=C(\C)CC(=O)NC(C)(C)C | 26% | -3 | 3.7µM* | -14% | -9
CCOC(=O)C(CC)n1cnc2c(nnn2-c2ccc(C)cc2)c1=O (stereo not drawn) | 15% | 22 | ? | -1% | 31
CCCNC1=C(C)C(=O)C2=C(C1=O)C(COC(N)=O)[C@]1(OC)C3NC3CN21 (stereo partly drawn) | 1.3µM* | -2 | 0.19µM* | -5% | -7
CC(C)(C)N1CC(COc2ccccc2)OC1=O (stereo not drawn) | 45% | 21* | 29% | 7% | 23
COc1ccc(CNc2ncnc3ccc(-c4c(C)noc4C)cc23)cc1 | / | 7 | / | / | -2
COc1ccc(NC(=O)CSc2nnc(N)s2)cc1 | 18% | -2 | -24% | -1% | -3
Cc1ccc(-c2nc3ncccc3o2)cc1NC(=O)C(C)C | ? | -2 | 6% | 0% | 20
COc1ccc(C2c3cc(OC)c(OC)cc3CCN2C(=O)c2cccc([N+](=O)[O-])c2)cc1OC (stereo not drawn) | ? | -5 | 9.3µM* | 11% | -18
O=C(N/N=C/c1ccc[nH]1)c1cccc(Br)c1 | 2% | 31* | 13% | -1% | +
Nc1nnc(CC(=O)N/N=C/c2ccc(-c3cccc(C(=O)O)c3)o2)s1 | 18% | 61* | 20% | -5% | 142*
CC(C)(C)NC(=O)CCCCCCCC(=O)NC(C)(C)C | 4% | -6 | -18% | -1% | -3
O=C(CN(C(=O)c1ccccc1Cl)N1C(=O)CCCC1=O)c1ccc(Cl)cc1 | -3% | 1 | 20% | -1% | -6
O=C1CNC(=S)N1CCCc1ccccc1 | 21% | -3 | 9% | -2% | -6
CSc1nc(Cl)cc(Nc2ccc(O)cc2)n1 | 205% | 42* | 49% | 1% | 63
Cc1nc2ccccc2c(=O)n1/N=C/c1ccccc1Cl | 68% | 33* | 67% | -4% | 72*
